# Measured values taken from PubChem BioAssay (NCATS).
# Records with an inconclusive call do not appear. Values without a mark were called inactive. The source made the active and inactive calls. Calls follow the shape of the dose curve; as a rule, active = well fitted cell-killing curve with a large enough effect; inconclusive = small, poorly fitted or top-dose-only effect, or effect the other way; inactive = no such curve, though single readings can be large or run the other way.
# Test: Quantitative highthroughput screen to assess conditional lethalithy of SEM cells grown in RPMI1640 with unreated serum (RPMI+s) (AID 1963883);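 as to viability: 100% = DMSO wells and 0% = empty wells without cells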
# Conditions: SEM B-ALL cells, CellTiter-Glo viability, 48 h; series mostly up to 45.8 µM; viability: at the top concentration
# Method in brief: (§1)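 Each medium arm—HPLM with 10% dialyzed FBS, or RPMI1640 with 5 mM glucose and 10% untreated or dialyzed FBS—was screened against an 11-point, 3-fold compound titration for 48 h at 37 °C, with CellTiter-Glo luminescence as endpoint.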
# Also: nearly all actives have a fitted effect of over 35% in size.
# Potency is read from the fitted curve at half-maximal effect.
SMILES,viability,Potency
COc1cccc(N(C)C(=S)Oc2ccc3c(c2)CCCC3)n1,92.7%,–
Fc1ccc(C(c2ccc(F)cc2)N2CCN(CC=Cc3ccccc3)CC2)cc1,79.2%,–
CCCCCCCCCCCCCCCC(=O)OC[C@@H](NC(=O)C(Cl)Cl)[C@H](O)c1ccc([N+](=O)[O-])cc1,93.8%,–
COc1cc(C=CC(=O)CC(=O)C=Cc2ccc(O)c(OC)c2)ccc1O,–,17.1 µM (active)
C[C@]12C=CC(=O)N[C@@H]1CC[C@H]1[C@H]3CC[C@@H](C(=O)Nc4cc(C(F)(F)F)ccc4C(F)(F)F)[C@@]3(C)CC[C@@H]12,108%,–
O=C(C=CC#Cc1cccc(NS(=O)(=O)c2ccccc2)c1)NO,–,2.96 µM (active)
CCC(=C(CC)c1ccc(O)cc1)c1ccc(O)cc1,92.2%,–
CC(C)c1onc(-c2c(Cl)cccc2Cl)c1COc1ccc(C=Cc2cccc(C(=O)O)c2)c(Cl)c1,82%,–
O=C(NNC(=O)c1ccc(CNS(=O)(=O)c2ccc(F)c(Cl)c2)cc1)c1ccccc1,108%,–
CC(C=CC1=C(C)CCCC1(C)C)=CC=CC(C)=CC(=O)O,–,inactive
C[C@H](CCC(=O)O)[C@H]1CC[C@H]2[C@H]3[C@@H](CC[C@]12C)[C@@]1(C)CC[C@@H](O)C[C@H]1C[C@@H]3O,81.7%,–
Cc1cccc(C#Cc2ccccc2)n1,76.2%,–
C[C@H]1[C@H](NC(=O)C(=NOC(C)(C)C(=O)O)c2csc(N)n2)C(=O)N1S(=O)(=O)O,80.6%,–

# Test: Quantitative highthroughput screen to assess conditional lethalithy of SEM cells grown in RPMI1640 with dialyzed fetal bovine serum (RPMI+ds) (AID 1963884);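 as to viability: 100% = DMSO control wells and 0% = empty wells without cells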
# Conditions: SEM B-ALL cells, RPMI+dialyzed FBS, CellTiter-Glo viability, 48 h; series mostly up to 45.8 µM; viability: at the top concentration
# Method in brief: as §1
SMILES,viability,Potency
COc1cccc(N(C)C(=S)Oc2ccc3c(c2)CCCC3)n1,87%,–
COc1cc(C=CC(=O)CC(=O)C=Cc2ccc(O)c(OC)c2)ccc1O,–,21.5 µM (active)
CC(C)c1onc(-c2c(Cl)cccc2Cl)c1COc1ccc(C=Cc2cccc(C(=O)O)c2)c(Cl)c1,84.4%,–
CC(C=CC1=C(C)CCCC1(C)C)=CC=CC(C)=CC(=O)O,–,inactive
Cc1cccc(C#Cc2ccccc2)n1,–,13.2 µM (active)
